According to the supplement of paper PMC7801607:

Assays:
CHO = assay: % viability of CHO cells (MTT); higher = less toxic; details: 48 h
Summary of the method: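 CHO cells were seeded at 10^6 cells/well in 200 µL and left overnight to attach. The medium was then replaced with fresh medium containing compound at 2 or 20 µM for 48 h. Survival was read colorimetrically with the tetrazolium (MTT) assay. Percent viability was expressed relative to untreated cells.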

HepG2-A16-CD81 = assay: % inhibition of HepG2 viability (CellTiter-Glo); higher = more toxic; details: 5 µM;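 note: HepG2-A16-CD81 hepatoma cells plated as in the liver-stage assay but without sporozoites, with DMSO wells as negative and 25 µM puromycin as positive control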
[1] = test system: Plasmodium falciparum NF54 stage IV/V gametocytes; assay: % inhibition of gametocyte viability (PrestoBlue); higher = more inhibition; details: 48 h
Summary of the method: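 Stage IV/V NF54 gametocytes (2% gametocytaemia, 5% haematocrit, 100 µL/well) were exposed to compound at 1 or 5 µM. Incubation was 48 h at 37 °C, stationary and hypoxic, followed by 10 µL PrestoBlue for 2 h. Fluorescence at 612 nm was read on 70 µL of transferred supernatant. Percent inhibition of gametocyte viability was normalised to DMSO and kill controls from a single run.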

[2] = test system: Plasmodium falciparum NF54 asexual blood stage; assay: % inhibition of asexual blood stage proliferation (pLDH); higher = more inhibition; details: 72 h
Summary of the method: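 Plasmodium falciparum NF54 ring-stage cultures (1% haematocrit, 2% parasitaemia) were exposed to compound at 2 or 20 µM in 96-well plates. Incubation was 72 h at 37 °C under 4% CO2, 3% O2 and 93% N2. Survival was read colorimetrically at 620 nm with the parasite lactate dehydrogenase assay. Percent inhibition of asexual proliferation was normalised to DMSO and kill controls, and the screen was run on two separate occasions.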

[3] = test system: Plasmodium falciparum NF54 stage IV/V gametocytes; assay: % inhibition of gametocyte viability (ATP bioluminescence); higher = more inhibition; details: 24 h
Summary of the method: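 In 96-well plates, compound at 1 or 5 µM was added to 30,000 density-gradient-enriched stage IV/V NF54 gametocytes per well and incubated for 24 h at 37 °C. ATP readout used the Promega BacTiter Glo bioluminescence system. Percent inhibition of gametocyte viability comes from a single run, normalised to control wells.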

[4] = test system: Plasmodium falciparum NF54 stage IV/V gametocytes; assay: % inhibition of gametocyte viability (luciferase reporter); higher = more inhibition; details: 48 h
Summary of the method: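 Percent inhibition was normalised to controls from a single run. Stage IV/V gametocytes of the NF54-Pfs16-GFP-Luc line, at 2% gametocytaemia and 2% haematocrit, were exposed to compound at 1 or 5 µM for 48 h at 37 °C under stationary, hypoxic conditions. Luminescence was then read from 30 µL lysate mixed with 30 µL Promega luciferin substrate on a GloMax-Multi+ reader with 10 s integration.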

Row | Structure (SMILES) | % viability of CHO cells (CHO; 2 µM) | % viability of CHO cells (CHO; 20 µM) | % inhibition of HepG2 viability (HepG2-A16-CD81) | % inhibition of gametocyte viability ([1]; 1 µM) | % inhibition of gametocyte viability ([1]; 5 µM) | % inhibition of asexual blood stage proliferation ([2]; 2 µM) | % inhibition of asexual blood stage proliferation ([2]; 20 µM) | % inhibition of gametocyte viability ([3]; 1 µM) | % inhibition of gametocyte viability ([3]; 5 µM) | % inhibition of gametocyte viability ([4]; 1 µM) | % inhibition of gametocyte viability ([4]; 5 µM)
1 | C[C@H]1CC[C@]2(NC1)O[C@H]1C[C@H]3[C@@H]4CC[C@H]5C[C@@H](O)CC[C@]5(C)[C@H]4CC[C@]3(C)[C@H]1[C@@H]2C | 105% | 117% | -5.8% | 13.5% | 28.1% | 35.3% | 33.7% | < 0% | < 0% | 14.1% | 0.706%
2 | Nc1c(C(=O)NCc2ccco2)c2nc3ccccc3nc2n1CCN1CCCCC1 | 104% | 57.3% | 10.7% | 23.5% | 46.1% | 77.4% | 116% | 51.4% | 59.7% | 13.7% | 0.236%
3 | CN1C(=O)C(c2ccccc2)C(=O)N(c2ccccc2)c2cc(C(F)(F)F)ccc21 (stereo not drawn) | 95.2% | 110% | 3.09% | 20.2% | 14.5% | -15.6% | 32.9% | < 0% | < 0% | 11.6% | < 0%
4 | CCN1CCN(Cc2nc3ccc([N+](=O)[O-])cc3c(=O)n2-c2ccccc2F)CC1 | 105% | 105% | -4.34% | < 0% | < 0% | 33% | 24.4% | 13.8% | 17.7% | 9.48% | < 0%
5 | COc1ccccc1CN[C@H]1C2CCN(CC2)[C@H]1C(c1ccccc1)c1ccccc1 | 102% | 117% | -1% | 17.5% | 8.85% | -2.68% | 93% | 7.68% | 29.7% | 15.2% | < 0%
6 | O=C(NC12CC3CC(CC(C3)C1)C2)c1cc2ccccc2[nH]1 | 103% | 134% | 5.16% | 36.4% | 12.5% | 35% | 73.8% | < 0% | < 0% | < 0% | < 0%
7 | CCCCc1ccc(C(=O)O)nc1 | 90.2% | 130% | -0.607% | < 0% | 2.97% | 83.3% | 44% | 5.47% | < 0% | 7.1% | 6.9%
8 | CC(C)Oc1cccc(NC(=O)c2ccccc2C(F)(F)F)c1 | 88.6% | 112% | 3.41% | 2.75% | < 0% | 2.15% | 9.83% | 3.08% | < 0% | < 0% | < 0%
9 | COC(=O)Nc1nc2ccccc2[nH]1 | 99.1% | 110% | -1.93% | < 0% | < 0% | 6.96% | 10.6% | 1.54% | < 0% | < 0% | < 0%
10 | C[N+]1(C)CCCC(OC(=O)C(O)(c2ccccc2)c2ccccc2)C1 (stereo not drawn) | 122% | 140% | -0.474% | 23.3% | 9.34% | 26% | 73.9% | < 0% | < 0% | < 0% | 3.73%
11 | NC1(C(=O)O)CCP(=O)(O)CC1 (stereo not drawn) | 113% | 81.6% | -2.82% | < 0% | < 0% | 12.3% | 13.4% | < 0% | < 0% | < 0% | 9.64%
12 | C[C@@]1(O)[C@H](O)[C@@H](CO)O[C@H]1n1ccc2c(N)ncnc21 | 127% | 92% | -1.39% | < 0% | 2.26% | 14.8% | 43.2% | 12.3% | 7.84% | 1.8% | < 0%
13 | COc1cc(C(C)(C)CCCC(C)C)cc(OC)c1OC | 108% | 76.7% | 7.92% | 11.5% | 6.64% | -22% | 48.9% | 2.47% | < 0% | 8.33% | < 0%
